From PubChem BioAssay
HT1080-NT tox: qHTS for induction of synthetic lethality in tumor cells producing 2HG: qHTS for the HT-1080-NT fibrosarcoma cell line; HT-1080-NT fibrosarcoma viability, CellTiter-Glo ATP luminescence, 48 h; Potency, µM (highest dose often 46.1 µM), for inactives: top-dose activity, negative = less viability, actives largely listed as cytotoxic; 360,000 compounds, 1.6% hits;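 further: NT is the 2HG producing partner of a matched IDH1 knockdown line; potency means the concentration at half of the fitted maximal effect; 0% = DMSO-treated cells and -100% = media-only wells without cells; nearly all actives have a fitted effect of over 55% in size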
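Viability by CellTiter-Glo luminescence after 48 h compound exposure at 37C of HT-1080-NT cells (750/well, RPMI, 5% FBS). % activity scaled between DMSO wells and medium-only wells, then curve-fitted and categorized by curve class.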
TDP1 cell CPT: qHTS for Inhibitors of human tyrosyl-DNA phosphodiesterase 1 (TDP1): qHTS in cells in presence of CPT; Potency, µM (series often up to 46.2 µM), for inactives: at the top dose activity change, negative = growth inhibition, hits mostly inhibitors; AID 686979, 2013; 420,000 compounds, 12% hits; chicken DT40 Tdp1-/-;hTDP1 cells + 20 nM CPT, ATP luminescence, 48 h; further: potency means the concentration at half of the fitted maximal effect; nearly all actives have a fitted effect of over 55% in size
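Chicken DT40 Tdp1-/- cells complemented with human TDP1, 400 cells/well, exposed to compounds plus 20 nM camptothecin for at least 48 h at 37 C; viability read as ATP content by CellTiter-Glo luminescence.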
IL-1B inflam inh: qHTS for Inhibitors of Inflammasome Signaling: IL-1-beta AlphaLISA Primary Screen. 360,000 compounds, 4.7% hits. activity change, % at 57.5 µM. THP-1 LPS/ATP IL-1B secretion, AlphaLISA, 16 h; active compounds read low; in the data active means activity change below about -50%; inconclusive means mostly about -30% to -49%
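THP-1 cells pretreated 1 hr with compounds (up to 57.5 uM final), then stimulated with LPS (250 ng/mL final) plus ATP (1.25 mM final); secreted IL-1B measured by AlphaLISA after 16 hr, decreased signal indicating inhibition.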
HT1080 IDH1KD tx: qHTS for induction of synthetic lethality in tumor cells producing 2HG: qHTS for the HT-1080-IDH1KD cell line; Potency, µM (doses to about 46.1 µM), for inactives: at the top dose activity, negative = toxicity, usual class: cytotoxic; AID 686971, 2013; HT-1080 IDH1 knockdown viability, ATP luminescence, 48 h; 360,000 compounds, 2% hits;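 further: potency means the concentration at half of the fitted maximal effect; 0% = DMSO wells and -100% = cell-free medium wells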
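Assay cells: HT-1080 with IDH1 knockdown, 750 per well, RPMI/5% FBS. Exposure: 48 h at 37 °C following 2 h pre-incubation. Read: CellTiter-Glo luminescence; fitted concentration-response, curve class assigned.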
TDP1 cell noCPT: qHTS for Inhibitors of human tyrosyl-DNA phosphodiesterase 1 (TDP1): qHTS in cells in absence of CPT | AID 686978, 2013 | DT40 Tdp1-/- hTDP1 cells, no CPT, ATP luminescence, 48 h | 420,000 compounds, 15% hits | Potency, µM (highest dose often 46.2 µM), without a hit: at the highest dose activity change, negative = growth inhibition, most hits filed as inhibitors; further: potency means the concentration at half of the fitted maximal effect; nearly all actives have a fitted effect of over 55% in size
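Cells were dispensed at 400 per well, compounds added by pin tool, plates incubated ≥48 hr at 37 °C, then CellTiter-Glo added for 30 min at room temperature before luminescence reading. Line: DT40 Tdp1-/- complemented with hTDP1; camptothecin omitted.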
Starred values were filed as active, the others as inactive; i = inactive; ? = inconclusive; · = not tested or not shown. Rows were chosen to be rich in hits. Some 19% of all compounds tested hit in one or more screens of this group. Unless noted, the call rests on the fitted dose curve; in most records, active means well fitted curve in the direction sought with a large enough effect; inconclusive means small, poorly fitted or top-dose-only effect, or another doubt; inactive means no such curve, though single readings can be large; an effect the other way counts as inactive or inconclusive. Unless noted, on the % scale 0 is the no-effect control and ±100 the full control effect.

SMILES	HT1080-NT tox	TDP1 cell CPT	IL-1B inflam inh	HT1080 IDH1KD tx	TDP1 cell noCPT
OC[C@@H](O)COc1cccc2ccccc12	·	4.7%	·	·	-13.6%
OC(c1ccc2c(c1)CN(Cc1cccn1-c1ncccn1)CCO2)C1CCCCC1 (configuration not stated)	·	6.6%	·	·	-22.9%
CCOC(=O)C1(C(=O)OCC)C(C)CC(=O)N1c1ccccc1OC (configuration not stated)	13.5%	-11.2%	9.5	10.4%	8.3%
CC(C)(C)OC(=O)NCCCCc1cn(CC(=O)N2CCN(C(=O)OC(C)(C)C)CC2)nn1	11.7%	?	0.0	8.7%	?
CSc1nn(Cc2ccc(C)cc2)c(N)c1S(=O)(=O)c1ccccc1	·	20.6µM*	·	·	23.1µM*
COc1ncc2nc(-c3ccc(F)cc3)c(=O)n(Cc3cccs3)c2n1	·	-2.1%	·	·	4.3%
Cc1ccc(C(=O)Nc2sc(C)c(C)c2C(=O)c2ccccc2)cc1	1.4%	16.4µM*	?	10.2%	?
CCCn1c(SCc2nc(-c3ccc(OC)c(OC)c3)no2)nnc1-c1ccccc1	·	?	·	·	18.4µM*
COc1ccc(S(=O)(=O)N(CC(=O)Nc2cccnc2)c2ccc(C)cc2)cc1OC	·	-15.4%	·	·	-21.6%
COCc1c(C(=O)N2CCN(c3ccc(C(F)(F)F)cn3)CC2)oc2ccccc12	-0.8%	?	8.7	-14.2%	?
CC(C)(C)NC[C@H](O)COc1cccc2c1CCCC2=O	-4.5%	-5.1%	-17.4	-12.7%	-19.4%
Cc1ccc2c(c1)nnn2C1CCN(CC(=O)NCCc2ccccc2)CC1	-1.5%	?	-68.1*	3.7%	?
CCOc1ccc(C(=O)NCC(=O)NCC(c2ccco2)N2CCCCC2)cc1 (configuration not stated)	5.6%	-8.1%	0.7	4.4%	-10.8%
CC1CCN(C(=O)Cn2cc(SCC(=O)NCc3ccc(F)cc3)c3ccccc32)CC1	·	?	·	·	20.6µM*
Cc1ccccc1Nc1cc(C(=O)NC2CCCCC2)c2ccccc2n1	·	?	·	·	20.6µM*
Cc1csc2c(=O)[nH]cnc12	1.5%	15.9%	6.6	7.8%	0.2%
Cc1ccc(CNS(=O)(=O)c2c(C(=O)N3CCCCC3)c(C)n(C)c2C)cc1	8.5%	-2.8%	?	4.3%	14.6%
COc1ccccc1-c1noc2c1C(=O)N(Cc1cn(-c3ccccc3OC)nn1)CC2	7.3%	?	61.3	-9.7%	18.4µM*
CC(C)c1ccc(NC(=O)C(c2ccc3c(c2)OCO3)N2CCCCC2)cc1 (configuration not stated)	-10.1%	18.4µM*	-0.4	-8.3%	23.1µM*
COCCNC(=S)N=Nc1c(O)[nH]c2ccc([N+](=O)[O-])cc12	2.6%	6.5%	16.5	25.9µM*	?
CC(=O)Oc1ccc2nonc2c1OC(C)=O	·	5.62µM*	·	·	5.62µM*
c1ccc(CN(Cc2cccs2)C(c2cccs2)c2nnnn2C2CCCC2)cc1 (configuration not stated)	-16.4%	?	-5.6	-15.5%	18.4µM*
O=S(=O)(c1ccc(SCCOc2ccc(Br)cc2)nc1)N1CCCC1	-6.7%	?	-14.3	-28.2%	16.4µM*
